PubChem BioAssay (Tox21)
Results filed as inconclusive are left out. The source made the active and inactive calls. Unless noted, calls come from the whole dose curve; as a rule, active = well fitted curve in the direction sought with a large enough effect in the repeat runs; inconclusive = weak or mixed curves; inactive = no such curve, though single readings can be large; an effect the other way counts as inactive or inconclusive.

Experiments:
[1] = qHTS assay to identify small molecule antagonists of the progesterone receptor (PR) signaling pathway - cell viability counter screen (AID 1346798); note: nearly all actives have a fitted effect of over 50% in size; note: potency is the fitted concentration of half-maximal effect
How it was run: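 Cytotoxicity read as CellTiter-Glo luminescence (30 min, room temperature) in the same wells as the beta-lactamase readout. HEK293T PR-UAS-bla cells in charcoal-stripped 2% FBS received compound and R5020, then 16 h at 37C, 5% CO2.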

[2] = qHTS assay to identify small molecule antagonists of the TGF-beta/Smad signaling pathway - cell viability counter screen (AID 1346824); note: nearly all actives have a fitted effect of over 50% in size
How it was run: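 SBE-bla HEK 293T cells were plated overnight at 37 C, then given compounds in DMSO plus TGF-beta1 (added as 0.25 ng/mL solution) for 5 hr. After the bla read, CellTiter-Glo was added to the same wells and luminescence read after 30 min at room temperature.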

[3] = qHTS assay to identify small molecule agonists of the TGF-beta/Smad signaling pathway - cell viability counter screen (AID 1346829); note: top concentration of the series differs between compounds; nearly all actives have a fitted effect of over 45% in size
How it was run: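 Here the cytotoxicity of library compounds is measured in SBE-bla HEK 293T cells treated for 5 hr, using CellTiter-Glo added to wells already read for the beta-lactamase reporter.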

[4] = qHTS assay to identify small molecule agonists of the TGF-beta/Smad signaling pathway (AID 1346859; active = well fitted activation curve with a large enough effect in the signal ratio in the repeat runs, not every such curve was filed as active; the % refers to the signal ratio; note: series mostly up to about 77 µM)
How it was run: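 Fluorescence (ex 405 nm; em 460 and 530 nm) was read 2 h after LiveBLAzer FRET substrate at RT. The preceding compound treatment of overnight-plated SBE-bla HEK293T cells lasted 5 h at 37 C.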

[5] = biological target: Thyrotropin-releasing hormone receptor (Homo sapiens) (UniProt P34981); assay: qHTS assay to identify small molecule antagonists of the thyrotropin-releasing hormone receptor (TRHR) signaling pathway (AID 1346877; active = well fitted inhibition curve with a large enough effect in the repeat runs, not every such curve was filed as active; note: series mostly up to about 51 µM)
How it was run: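 TRHR-expressing HEK293 cells loaded with calcium dye for 2 h at 37 C; compounds pre-incubated 5 min at room temperature before TRH challenge at 1 nM final. Intracellular calcium fluorescence read kinetically for 3 min; 15 concentrations in triplicate.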

[6] = biological target: Thyrotropin-releasing hormone receptor (Homo sapiens) (UniProt P34981); assay: qHTS assay to identify small molecule agonists of the thyrotropin-releasing hormone receptor (TRHR) signaling pathway (AID 1346891; calls by dose curve; note: series mostly up to about 58 µM)
How it was run: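 Agonist-mode intracellular calcium readout: kinetic fluorescence over 3 min at 1 s intervals after compound addition to TRHR-HEK293 cells (18 h seeded, 2 h dye-loaded at 37 C). Fifteen concentrations, triplicates.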

[7] = Caspase-3/7 induction in HepG2 cells by small molecules, qHTS assay (AID 1346978); note: nearly all actives have a fitted effect of over 15% in size
How it was run: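 Wild-type HepG2 cells (2,000/well) were settled 5 h at 37 C, 5% CO2, then exposed to compounds in DMSO for 17 h. Caspase-3/7 activity was read by luminescence 30 min after adding Caspase-Glo 3/7 reagent at room temperature.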

[8] = Caspase-3/7 induction in CHO-K1 cells by small molecules, qHTS cell viability counter screen (AID 1346979); note: nearly all actives have a fitted effect of over 35% in size; note: potency is the fitted concentration of half-maximal effect
How it was run: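 Cytotoxicity counter screen: CellTiter-Fluor added to compound-treated wild-type CHO-K1 cells at 16 h (37C, 5% CO2), fluorescence measured 1 h later; same wells as caspase-3/7 measurement.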

[9] = Caspase-3/7 induction in CHO-K1 cells by small molecules, qHTS assay (AID 1346980); note: nearly all actives have a fitted effect of over 15% in size
How it was run: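 Wild-type cells were seeded at 1,500 per well and settled 5 hr at 37 C, 5% CO2, then exposed to DMSO-dissolved compounds for 17 hr. Caspase-Glo 3/7 reagent was added, and luminescence was read after 30min at room temperature.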

[10] = biological target: Nuclear receptor subfamily 1 group I member 2 (Homo sapiens) (UniProt O75469); assay: Human pregnane X receptor (PXR) small molecule agonists, qHTS assay (AID 1346982); note: nearly all actives have a fitted effect of over 35% in size; note: potency is the fitted concentration of half-maximal effect
How it was run: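 PXR-Luc HepG2 reporter cells (CYP3A4-driven luciferase) in 5% charcoal-stripped FBS medium, plated 5 h before compound addition, then treated 24 h at 37C. Luciferase read by ONE-Glo luminescence after 30 min at room temperature.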

[11] = biological target: Cytochrome P450 2D6 (Homo sapiens) (UniProt P10635); assay: Cytochrome P450 Family 2 Subfamily D Member 6 (CYP2D6) small molecule antagonists: luciferase reporter qHTS assay (AID 1671196); note: nearly all actives have a fitted effect of over 50% in size; note: potency is the fitted concentration of half-maximal effect
How it was run: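 Cell-free P450-Glo system: CYP2D6 with proluciferin substrate was pre-incubated with compound for 10 min, then reacted with NADPH regeneration for 1 h at room temperature. Luciferin product was detected after 20 min, and data were reported as relative luminescence units.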

[12] = biological target: Cytochrome P450 2C19 (Homo sapiens) (UniProt P33261); assay: Cytochrome P450 Family 2 Subfamily C Member 19 (CYP2C19) small molecule antagonists: luciferase reporter qHTS assay (AID 1671197); note: nearly all actives have a fitted effect of over 65% in size; note: potency is the fitted concentration of half-maximal effect
How it was run: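 Light output is proportional to CYP2C19 activity: proluciferin substrate is converted to luciferin, then detected by a luciferin detection reagent that also stops the 1 h, 37C NADPH-driven reaction. Ketoconazole serves as positive control.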

[13] = Human pregnane X receptor (PXR) small molecule agonists, qHTS cell viability counter screen (AID 1346977); note: nearly all actives have a fitted effect of over 50% in size; note: potency is the fitted concentration of half-maximal effect
How it was run: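 Same-well viability read: CellTiter-Fluor added after 23 hr compound exposure, fluorescence measured 1 hr later. Cells were PXR-Luc HepG2 seeded at 2,000/well in 5% charcoal-stripped FBS medium, rested 5 hr before dosing at 37 C.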

[14] = biological target: Nuclear receptor subfamily 1 group I member 2 (Rattus norvegicus) (UniProt Q9R1A7); assay: Rat pregnane X receptor (rPXR) activation by small molecules, qHTS assay (AID 1346983); settings: rPXR luciferase reporter cells, One-Glo luminescence, 24 h; max activation: active compounds read high; note: nearly all actives have a fitted effect of over 20% in size; note: potency is the fitted concentration of half-maximal effect
How it was run: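 Cell-based rPXR luciferase reporter assay, 2,000 cells per well, rested 5hr at 37 C before compound addition in DMSO, then 24 hr at 37 C. One-Glo reagent was added and luminescence read after 30 min at room temperature.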

[15] = biological target: Nuclear receptor subfamily 1 group I member 2 (Homo sapiens) (UniProt O75469); assay: Human pregnane X receptor (PXR) activation by small molecules, qHTS assay (AID 1346985); note: nearly all actives have a fitted effect of over 40% in size
How it was run: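 DPX-2 cells (HepG2 co-transfected with a PXR response element and a CYP3A4-promoter luciferase construct) were seeded at 2,000 per well, rested 5 hr at 37C, then exposed to DMSO-dissolved compounds for 24 hr. Activation was read as luciferase luminescence.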

[16] = Caspase-3/7 induction in HepG2 cells by small molecules, qHTS cell viability counter screen (AID 1346981); note: nearly all actives have a fitted effect of over 30% in size; note: potency is the fitted concentration of half-maximal effect
How it was run: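 Wild-type HepG2 cells, 2,000/well, settled 5 hr at 37 C, 5% CO2 before compound addition. Viability read by CellTiter-Fluor fluorescence, reagent added after 16 hr compound exposure, then 1 hr at 37C, in the same wells as the caspase read.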

[17] = qHTS assay to identify small molecule agonists of the progesterone receptor (PR) signaling pathway - cell viability counter screen (AID 1346799; calls by dose curve; note: nearly all actives have a fitted effect of over 45% in size)
How it was run: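 Cytotoxicity measured by CellTiter-Glo luminescence (30 min, RT) in the same wells as the PR beta-lactamase agonist read. Those HEK293T cells had 16 h compound treatment at 37 C in 2% charcoal-stripped FBS medium.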

[18] = biological target: Nuclear receptor subfamily 1 group I member 2 (Homo sapiens) (UniProt O75469); assay: CYP3A4 induction through human pregnane X receptor (PXR) by small molecules, qHTS assay (AID 1346984); note: nearly all actives have a fitted effect of over 40% in size
How it was run: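 DPX-2 HepG2 cells carrying a PXR response element and CYP3A4-promoter luciferase construct, treated with compounds 24 hr at 37C. Then P450-Glo CYP3A4 Luciferin-IPA substrate (3uM final) for 3 hr at 37C, One-Glo added, luminescence read.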
% is set by controls: 0 for no effect and ±100 for the full control effect.

Cytochrome P450 2D6 (Homo sapiens), sequence (P10635 whole entry, looked up): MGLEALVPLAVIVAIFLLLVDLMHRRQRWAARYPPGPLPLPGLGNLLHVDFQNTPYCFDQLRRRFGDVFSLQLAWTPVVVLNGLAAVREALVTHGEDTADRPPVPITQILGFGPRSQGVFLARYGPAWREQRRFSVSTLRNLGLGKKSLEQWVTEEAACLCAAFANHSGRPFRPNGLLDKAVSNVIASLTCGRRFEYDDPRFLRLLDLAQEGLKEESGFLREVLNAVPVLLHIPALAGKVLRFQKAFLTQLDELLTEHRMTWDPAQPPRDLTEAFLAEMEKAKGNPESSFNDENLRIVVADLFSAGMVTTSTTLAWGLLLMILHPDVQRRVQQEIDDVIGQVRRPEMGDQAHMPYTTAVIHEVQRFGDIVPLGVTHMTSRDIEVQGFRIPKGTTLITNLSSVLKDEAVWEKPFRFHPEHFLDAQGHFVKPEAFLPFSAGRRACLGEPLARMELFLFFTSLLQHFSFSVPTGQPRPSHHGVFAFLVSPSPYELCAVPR
Cytochrome P450 2C19 (Homo sapiens), sequence (P33261 whole entry, looked up): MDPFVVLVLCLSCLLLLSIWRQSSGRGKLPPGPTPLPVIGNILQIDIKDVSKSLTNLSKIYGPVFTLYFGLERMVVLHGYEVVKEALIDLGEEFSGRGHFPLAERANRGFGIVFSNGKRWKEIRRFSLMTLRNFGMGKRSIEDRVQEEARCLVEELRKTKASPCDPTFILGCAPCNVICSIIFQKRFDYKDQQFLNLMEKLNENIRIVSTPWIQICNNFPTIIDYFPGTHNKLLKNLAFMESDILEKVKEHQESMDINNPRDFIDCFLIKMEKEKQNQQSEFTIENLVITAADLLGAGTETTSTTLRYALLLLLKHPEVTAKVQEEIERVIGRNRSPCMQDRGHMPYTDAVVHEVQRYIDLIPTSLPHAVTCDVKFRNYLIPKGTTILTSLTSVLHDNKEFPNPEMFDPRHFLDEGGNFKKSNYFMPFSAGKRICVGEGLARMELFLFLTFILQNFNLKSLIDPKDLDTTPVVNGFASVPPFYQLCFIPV
Thyrotropin-releasing hormone receptor (Homo sapiens), sequence (P34981 whole entry, looked up): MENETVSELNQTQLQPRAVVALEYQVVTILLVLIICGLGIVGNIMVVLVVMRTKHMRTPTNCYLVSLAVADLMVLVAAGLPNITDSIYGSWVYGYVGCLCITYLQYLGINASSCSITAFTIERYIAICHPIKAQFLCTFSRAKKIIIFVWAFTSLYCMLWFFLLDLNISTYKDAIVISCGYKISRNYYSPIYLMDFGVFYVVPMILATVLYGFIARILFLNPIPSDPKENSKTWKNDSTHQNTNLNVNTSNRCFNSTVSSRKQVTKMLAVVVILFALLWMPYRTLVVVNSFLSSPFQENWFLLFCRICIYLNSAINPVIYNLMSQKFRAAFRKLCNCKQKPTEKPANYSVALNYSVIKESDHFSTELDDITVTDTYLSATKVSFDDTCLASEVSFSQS
Nuclear receptor subfamily 1 group I member 2 (Rattus norvegicus), sequence (Q9R1A7 whole entry, looked up): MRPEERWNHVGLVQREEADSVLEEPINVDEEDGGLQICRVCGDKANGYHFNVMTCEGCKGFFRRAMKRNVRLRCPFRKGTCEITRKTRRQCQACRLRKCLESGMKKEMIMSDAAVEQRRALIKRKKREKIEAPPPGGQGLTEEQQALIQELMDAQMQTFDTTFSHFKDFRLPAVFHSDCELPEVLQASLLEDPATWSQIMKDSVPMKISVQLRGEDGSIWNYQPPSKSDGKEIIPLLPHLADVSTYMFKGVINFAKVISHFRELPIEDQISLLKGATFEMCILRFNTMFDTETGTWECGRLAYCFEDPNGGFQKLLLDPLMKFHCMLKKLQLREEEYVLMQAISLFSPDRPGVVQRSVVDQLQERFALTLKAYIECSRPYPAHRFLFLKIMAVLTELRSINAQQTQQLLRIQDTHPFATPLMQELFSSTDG
Nuclear receptor subfamily 1 group I member 2 (Homo sapiens), sequence (O75469 whole entry, looked up): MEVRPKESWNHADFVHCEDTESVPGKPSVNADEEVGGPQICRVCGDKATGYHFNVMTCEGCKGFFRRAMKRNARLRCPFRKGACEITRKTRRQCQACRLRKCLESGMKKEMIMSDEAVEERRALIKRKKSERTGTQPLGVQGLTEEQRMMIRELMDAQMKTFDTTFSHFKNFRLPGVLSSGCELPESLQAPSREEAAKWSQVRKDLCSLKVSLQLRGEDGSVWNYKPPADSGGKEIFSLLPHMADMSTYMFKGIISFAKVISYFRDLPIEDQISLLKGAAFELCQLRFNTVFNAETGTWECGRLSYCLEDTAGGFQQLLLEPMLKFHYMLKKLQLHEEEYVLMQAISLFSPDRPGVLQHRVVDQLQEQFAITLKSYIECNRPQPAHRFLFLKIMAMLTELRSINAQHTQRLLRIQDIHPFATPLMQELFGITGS

CN(C)CCOC(c1ccccc1)c1ccc(Br)cc1 (stereo not drawn)
active: Potency [1] 13.3 µM | Potency [11] 1.55 µM | Potency [12] 13.8 µM
inactive: Potency [2] | outcome [3] | Potency [4] | outcome [5] | Potency [6] | Potency [7] | Potency [8] | Potency [9] | Potency [10]

OC(CN1CCC(Cc2ccc(F)cc2)CC1)c1ccc(Cl)cc1 (stereo not drawn)
inactive: Potency [1] | Potency [2] | outcome [3] | outcome [5] | Potency [6] | Potency [7] | Potency [9] | Potency [10] | max activation [14] -1.2% | Potency [15]
active: Potency [13] 29.8 µM | Potency [11] 0.138 µM

S=C([S-])NCCNC(=S)[S-].[Mn+2]
active: Potency [12] 17.8 µM
inactive: Potency [2] | outcome [3] | Potency [4] | Potency [13] | Potency [7] | Potency [8] | Potency [9] | Potency [16]

CN1C[C@H]2c3ccccc3Oc3ccc(Cl)cc3[C@@H]2C1
active: Potency [11] 0.11 µM
inactive: Potency [1] | Potency [2] | outcome [3] | Potency [4] | outcome [5] | Potency [6] | Potency [7] | Potency [8] | Potency [9] | Potency [16] | Potency [10] | Potency [12]

Brc1c2ccccc2cc2ccccc12
active: Potency [10] 61.8 µM
inactive: Potency [1] | Potency [2] | outcome [3] | Potency [13] | Potency [8] | Potency [9] | Potency [16] | Potency [11]

O=C(O)CC(=O)C(=O)O
inactive: Potency [17] | Potency [2] | outcome [3] | Potency [4] | Potency [13] | Potency [7] | Potency [8] | Potency [9] | Potency [16] | Potency [11]

C[C@H](CCC(=O)O)[C@H]1CC[C@H]2[C@@H]3CC[C@@H]4C[C@H](O)CC[C@]4(C)[C@H]3C[C@H](O)[C@]12C
inactive: Potency [2] | outcome [3] | outcome [5] | Potency [6] | Potency [13] | Potency [7] | Potency [9]
active: Potency [16] 54.6 µM

CCCCCCCCCCCCN1CCCCCC1=O
inactive: Potency [1] | Potency [2] | Potency [4] | outcome [5] | Potency [6] | Potency [7] | Potency [8] | Potency [9] | Potency [16] | Potency [12]

C=C(C)C(=O)OCC
inactive: Potency [1] | Potency [2] | outcome [3] | Potency [4] | outcome [5] | Potency [6] | Potency [13] | Potency [7] | Potency [8] | Potency [9] | Potency [16] | Potency [10] | Potency [11]

Clc1ccc2c(c1)CCc1cccnc1C2=C1CCNCC1
active: Potency [1] 21.1 µM | Potency [13] 29.8 µM
inactive: Potency [2] | outcome [3] | Potency [9] | Potency [10] | max activation [14] -7.49%

CC(=O)NO
inactive: Potency [17] | Potency [2] | outcome [3] | outcome [5] | Potency [6] | Potency [13] | Potency [7] | Potency [8] | Potency [9] | Potency [16] | Potency [10] | max activation [14] -0.0404% | Potency [18] | Potency [11] | Potency [12]

C=CCOc1ccccc1OCC(O)CNC(C)C (stereo not drawn)
inactive: Potency [1] | Potency [17] | Potency [2] | outcome [3] | Potency [4] | outcome [5] | Potency [6] | Potency [13] | Potency [7] | Potency [8] | Potency [9] | Potency [16] | Potency [10] | max activation [14] 5.72% | Potency [18] | Potency [15] | Potency [12]
active: Potency [11] 9.77 µM

O=C(O)C1(C(=O)Nc2ccc(Cl)cc2Cl)CC1
active: Potency [10] 24.3 µM
inactive: Potency [2] | outcome [3] | outcome [5] | Potency [6] | Potency [13] | Potency [7] | Potency [9] | Potency [16]

Nc1ccccc1S(=O)(=O)c1ccccc1
inactive: Potency [1] | Potency [2] | outcome [3] | outcome [5] | Potency [6] | Potency [13] | Potency [7] | Potency [8] | Potency [9] | Potency [16] | Potency [11]

Cc1oc(-c2ccccc2)nc1CCOc1cccc2c1ccn2CCC(=O)O
inactive: Potency [2] | outcome [3] | Potency [7] | Potency [9] | Potency [11]
active: Potency [8] 34.4 µM | Potency [16] 34.4 µM

Cc1cccc(C)c1OCC(=O)N[C@@H](Cc1ccccc1)[C@@H](O)C[C@H](Cc1ccccc1)NC(=O)[C@H](C(C)C)N1CCCNC1=O
active: Potency [1] 29.8 µM | Potency [13] 29.8 µM | Potency [8] 26.6 µM | Potency [16] 26.6 µM | Potency [14] 11.2 µM | Potency [11] 15.5 µM | Potency [12] 21.9 µM
inactive: Potency [2] | Potency [7] | Potency [9]
